From PubChem
An excerpt weighted towards active compounds, which were near 5.4% of everything screened.
Granule exo inh = lytic granule exocytosis inhibition; TALL-104 LAMP-1 surface exposure, flow cytometry; cells stimulated with thapsigargin and PMA; inhibition, % at 10 µM; 360,000 tested, 0.66% active; AID 651702;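 active = inhibition above about 55%, limit read from the data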
PfM18AAP inh = blocks P. falciparum M18 aspartyl aminopeptidase | recombinant PfM18AAP, H-Glu-NHMec fluorogenic cleavage | inhibition, % at 7.35 µM | 290,000 tested, 1.2% active;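 active = inhibition above the campaign mean inhibition over all tested compounds plus 3 SD, cut at about 28% in these data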;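 note: 0% = plate median of test compound wells and 100% = 2 mM ZnCl2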
SMARCA2 act = activators of SMARCA2 function; activation, % at 9.1 µM; 370,000 tested, 1% active; MG213 cells, MMTV-luciferase reporter, dexamethasone, overnight; in the data active = activation above about 7.8%;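 note: 0% = vehicle wells and 100% = reference activator wells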
ALR inh = inhibitors of human sulfhydryl oxidase ALR; 290,000 tested, 3.8% active; P55789; inhibition, % (no concentration beside the values); purified ALR, DTT oxidation, H2O2 HRP-luminol luminescence;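 active = mean replicate inhibition above about 79%, with every replicate also reaching it, limit read from the data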
Target sequence (P55789 whole entry, looked up): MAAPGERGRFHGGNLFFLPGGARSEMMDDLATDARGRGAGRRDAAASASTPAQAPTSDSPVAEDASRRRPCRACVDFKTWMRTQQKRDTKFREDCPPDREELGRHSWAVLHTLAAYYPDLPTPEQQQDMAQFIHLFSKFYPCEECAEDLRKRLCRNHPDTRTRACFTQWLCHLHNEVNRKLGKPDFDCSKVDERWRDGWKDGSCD
JMJD2C inh = human JMJD2C demethylase inhibition; AID 2099; inhibition, % at 2.35 µM; GST-JMJD2C(1-420) H3K9me3 demethylation, DELFIA europium; 330,000 tested, 0.069% active;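 active = more than half of a compound's replicate wells show inhibition beyond 50%, single wells judged on their own value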;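 note: signal counts dimethyl H3K9 product captured on neutravidin plate; 0% = median of DMSO wells and 100% = 0.3 times that DMSO median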
Target sequence (Q9H3R0 1-420 limits assumed): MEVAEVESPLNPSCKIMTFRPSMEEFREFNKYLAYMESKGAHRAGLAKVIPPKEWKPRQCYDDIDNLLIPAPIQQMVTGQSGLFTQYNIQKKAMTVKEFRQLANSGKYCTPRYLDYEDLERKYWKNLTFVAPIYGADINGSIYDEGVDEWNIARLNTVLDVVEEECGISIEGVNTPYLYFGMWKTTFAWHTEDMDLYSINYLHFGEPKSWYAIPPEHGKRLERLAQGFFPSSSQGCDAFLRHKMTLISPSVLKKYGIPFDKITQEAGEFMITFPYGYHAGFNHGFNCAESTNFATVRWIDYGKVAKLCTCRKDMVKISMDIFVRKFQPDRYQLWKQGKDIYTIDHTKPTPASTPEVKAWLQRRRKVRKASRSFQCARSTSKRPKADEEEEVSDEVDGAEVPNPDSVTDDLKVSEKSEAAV
MIN6 prolif = induces beta-cell replication in MIN6 cells. MIN6 cells proliferation, ATPlite luminescence, 48 h; cells starved in 0.2% serum; 100% = growth in 10% serum. proliferation, % at 10 µM. 330,000 tested, 0.29% active;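 active = compounds whose signal lies at least 3.5 SD above the mean of all wells on their plate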;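 note: 0% = DMSO-treated cells in low-serum medium and 100% = 10% serum control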
SMARCA2 conf = SMARCA2 activation, confirmation screen | 3,500 tested, 30% active | shares compounds with SMARCA2 act | MG213 cells, MMTV-luciferase with dexamethasone, luminescence, overnight; MG213 cells expressing E1A, Rb sequestered; DMSO wells 0%, reference activator 100% | activation, % at 9.1 µM;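 active = activation above its plate's cutoff, the mean activation of tested wells plus 3 SD, cut at about 7.9% in these data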
VP16 Luc act = GAL4-VP16 reporter activation counter-screen; activation, % at 9.1 µM; 3,500 tested, 41% active; HEK293 GAL4-VP16 pG5luc reporter, luciferase luminescence; scaled: DMSO wells 0%, SAHA wells 100%; shares compounds with SMARCA2 act;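 active = activation above the solvent-only control well mean plus 3 SD, averaged across control plates, cut at about 5.2% in these data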
Active calls of the source: *.

What do the screens show for `Nc1c(-c2ccccc2)c(CN2CCOCC2)nn1-c1ccccc1`?
Granule exo inh: 7; PfM18AAP inh: -9; SMARCA2 act: 12*; ALR inh: 28; JMJD2C inh: -8; MIN6 prolif: -1; SMARCA2 conf: -2; VP16 Luc act: 1

Results for N#Cc1ccsc1NC(=O)CSc1nnc(-c2ccccc2)o1 ?
Granule exo inh: -1; PfM18AAP inh: 3; SMARCA2 act: 19*; ALR inh: 37; JMJD2C inh: -5; MIN6 prolif: -1; SMARCA2 conf: 1; VP16 Luc act: 1

How did COc1ccc(NC(=O)CC2C(=O)N(c3ccc(Cl)cc3)C(=S)N2CCc2ccncc2)cc1 (stereo unspecified) do in these assays?
Granule exo inh: 0; PfM18AAP inh: -9; ALR inh: -6; JMJD2C inh: 0; MIN6 prolif: -5

How did COc1ccc(CN(C)CC#Cc2ccccc2)c(OC)c1 do in these assays?
SMARCA2 act: -4

How did O=C(Oc1cccc2c(O)cccc12)c1ccccc1Cl do in these assays?
Granule exo inh: -7; SMARCA2 act: -2

Results for Cc1ccc(NC(=O)Cn2c(O)c(N=NC(N)=O)c3ccccc32)cc1 ?
Granule exo inh: 1; PfM18AAP inh: -1; SMARCA2 act: -1; ALR inh: -2; JMJD2C inh: 18; MIN6 prolif: 0

What do the screens show for `CCCCc1c(-c2ccccc2)ncn1CCc1ccccc1OC`?
Granule exo inh: 17; SMARCA2 act: -7

What do the screens show for `O=C(NC1CCCCN(Cc2ccc(Cl)cc2)C1=O)c1ccccc1` (stereo unspecified)?
SMARCA2 act: -1

Results for Cc1nc(-c2cc(C#N)c(Sc3ccc(Cl)cc3Cl)nc2C)cs1 ?
Granule exo inh: -11; PfM18AAP inh: -4; SMARCA2 act: 10*; ALR inh: -5; JMJD2C inh: 20; MIN6 prolif: -3; SMARCA2 conf: -1; VP16 Luc act: 0

What do the screens show for `OCc1cn(-c2ccccc2)nc1-c1cc2ccccc2o1`?
Granule exo inh: 5; PfM18AAP inh: -8; SMARCA2 act: 12*; JMJD2C inh: 2; MIN6 prolif: -2; SMARCA2 conf: 4; VP16 Luc act: 8.6*

Results for Cc1ccc(OCc2nc3ccccc3[nH]2)cc1 ?
Granule exo inh: 5; PfM18AAP inh: -3; SMARCA2 act: 14*; ALR inh: -7; JMJD2C inh: 1; MIN6 prolif: -5; SMARCA2 conf: 10*; VP16 Luc act: 8.2*

Results for COc1ccc(C(=O)n2cnc3ccccc32)cc1 ?
Granule exo inh: 2; PfM18AAP inh: -3; SMARCA2 act: -3; ALR inh: 26; JMJD2C inh: 5; MIN6 prolif: -1

What do the screens show for `Cn1cc(CCOCc2ccc(Br)cc2)c2ccccc21`?
SMARCA2 act: -1

Results for O=C(CC1C(=O)CCCC1=O)c1ccccc1 ?
Granule exo inh: 1; PfM18AAP inh: 5; SMARCA2 act: 8.6*; ALR inh: -21; JMJD2C inh: 1; MIN6 prolif: 3; SMARCA2 conf: 8.1*; VP16 Luc act: 2

Results for Nc1ccccc1SC1CC(=O)N(c2ccc3c(c2)OCCO3)C1=O (stereo unspecified) ?
Granule exo inh: -8; PfM18AAP inh: -1; SMARCA2 act: 3; ALR inh: -5; JMJD2C inh: 10; MIN6 prolif: 0

How did O=c1c2sc(-c3ccccc3)cc2nc2n1CCC2 do in these assays?
Granule exo inh: 0; PfM18AAP inh: -1; SMARCA2 act: 9.9*; ALR inh: -2; JMJD2C inh: 3; MIN6 prolif: -2; SMARCA2 conf: 2; VP16 Luc act: 4

Results for Cc1ccc(-c2nnc(SCC(=O)Nc3ccc(F)cc3F)n2Cc2ccco2)cc1 ?
SMARCA2 act: -3

Results for Cc1nnc(SCC(=O)Nc2ccc(Br)cc2)n(N)c1=O ?
Granule exo inh: 1; PfM18AAP inh: -1; SMARCA2 act: -1; ALR inh: -24; JMJD2C inh: -1; MIN6 prolif: 3

How did CCOC(=O)c1ccc(N/C=C\C(=O)c2cccc(OC)c2)cc1 do in these assays?
Granule exo inh: -2; PfM18AAP inh: 0; SMARCA2 act: 1; ALR inh: -2; JMJD2C inh: -2; MIN6 prolif: -3

Results for CCC(Sc1nc2ccccc2c(=O)n1CC1CCCO1)C(=O)NCc1cccnc1 (stereo unspecified) ?
Granule exo inh: 0; PfM18AAP inh: -26; SMARCA2 act: 8.3*; ALR inh: -5; JMJD2C inh: 14; MIN6 prolif: -2; SMARCA2 conf: 0; VP16 Luc act: 0

Results for CCOC(=O)[C@@]12CCCC=C1N(CCc1ccc(Cl)cc1)C(=O)[C@H]2CC(=O)NCCc1ccccc1OC ?
SMARCA2 act: -2

What do the screens show for `CC(=O)N=C1C=CC(=CN(O)C(C)(C)Cc2ccccc2)C=C1`?
Granule exo inh: 0; SMARCA2 act: 1; ALR inh: -10; JMJD2C inh: -5; MIN6 prolif: 2

Results for COc1ccc(Br)cc1CN(C)CC(=O)Nc1c(Cl)ccc(C)c1Cl ?
Granule exo inh: -3; PfM18AAP inh: 3; SMARCA2 act: 8.1*; ALR inh: -5; JMJD2C inh: 1; MIN6 prolif: 0; SMARCA2 conf: -6; VP16 Luc act: 0

What do the screens show for `COc1ccc(S(=O)(=O)NCc2cccs2)cc1`?
Granule exo inh: 2; PfM18AAP inh: 5; SMARCA2 act: 1; ALR inh: 2; JMJD2C inh: 13; MIN6 prolif: 1

Results for COc1ccc(S[C@]2(C(=O)N3CCN(C(C)=O)CC3)CC(=O)N(C(=O)C3CC3)[C@@H]2c2ccc(OC)cc2)cc1 ?
SMARCA2 act: -2

How did Cc1ccc(C(=O)Nc2cc(Cl)ccc2OC(=O)c2ccc(C)cc2)cc1 do in these assays?
PfM18AAP inh: -1; SMARCA2 act: 8.0*; ALR inh: 2; JMJD2C inh: 5; MIN6 prolif: -2; SMARCA2 conf: 7; VP16 Luc act: 10*
